Sampled rows, rich in hits. Any-hit rate of the full collection: about 2.4%.
TDP1 block – inhibitors of human tyrosyl-DNA phosphodiesterase TDP1 | recombinant TDP1, AlphaScreen DNA substrate cleavage | Potency, µM (doses to about 130 µM), hits mostly inhibitors | actives 0.28% (n = 350,000) | AID 485290; also: nearly all actives have a fitted effect of over 40% in size
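Compounds were preincubated with Tdp1 (1 nM final) for 15 min at room temperature before substrate (15 nM final) started a 5 min reaction; beads (10 ug/ml final) were then added for 10 min before AlphaScreen detection.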
Pol eta inh-1 – DNA polymerase eta (human) inhibition; actives 1.2% (n = 390,000); Potency, µM (doses to about 114 µM), usual class: inhibitors; recombinant Pol eta, fluorescent DNA replication assay; Q9Y253
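Pol eta (10 nM) was preincubated with compounds for 15 min at room temperature, after which fluorescent replication substrate (50 nM final) was added to start the reaction. Fluorescence was read kinetically at 0 and 10 min.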
POLI inh – DNA polymerase iota (human) inhibition | Potency, µM (highest dose often 115 µM), most hits filed as inhibitors | Pol iota fluorescent replication assay, 10 min | actives 1% (n = 390,000) | Q9UNA4
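Fluorescent replication assay read twice, at 0 min and 10 min after adding 50 nM (final) substrate. Enzyme (10 nM) and compounds were first incubated 15 min at room temperature; enzyme-free buffer wells were negative controls.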
Pol kappa inh-1 – DNA polymerase kappa (human) inhibition; Q9UBT6; actives 0.53% (n = 400,000); purified Pol kappa, fluorescent DNA synthesis assay, 10 min; Potency, µM (highest dose often 107 µM), usual class: inhibitors
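10 nM Pol kappa was preincubated with compounds for 15 min at room temperature. Reaction started with 50 nM (final) substrate. Fluorescence read kinetically at 0 and 10 min.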
Pol beta inh – DNA polymerase beta (human) inhibition. AID 485314. Pol beta primer extension/strand displacement, fluorescence kinetic. Potency, µM (top dose mostly 114 µM), actives largely listed as inhibitors. actives 1.3% (n = 340,000). P06746
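Values derive from four-parameter Hill fits of normalized kinetic data: reads at 0 and 10 min following addition of 50 nM substrate to 10 nM Pol beta preincubated 15 min with compound.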
PGK validate – TbPGK inhibition, hit validation; shares compounds with Pol kappa inh-1; TbPGK coupled GAPDH assay, Kinase-Glo luminescence; Potency, µM (top dose mostly 57.5 µM), actives largely listed as inhibitors; actives 79% (n = 500); also: nearly all actives have a fitted effect of over 65% in size
POLI cherry-pick – Human Pol iota inhibitor confirmatory assay | AID 720496 | actives 77% (n = 1,500) | shares compounds with Pol kappa inh-1 | Pol iota primer extension, TAMRA/BHQ fluorescence | Potency, µM, usual class: inhibitors
Pol kappa inh-2 – confirmation of human DNA polymerase kappa inhibitors. Potency, µM, hits mostly inhibitors. actives 76% (n = 920). shares compounds with Pol eta inh-1. purified Pol-kappa, fluorescent strand-displacement substrate
Pol eta inh-2 – confirmation of human DNA polymerase eta inhibitors; shares compounds with Pol eta inh-1; Pol eta primer extension, TAMRA/BHQ fluorescence, 10 min; Potency, µM, most hits filed as inhibitors; actives 64% (n = 2,600); AID 720502
Each line names hits and unclear results; the compound was inactive in the other large screens (follow-up assays come after a bar, where shown). Calls follow the shape of the dose curve; as a rule, active = well fitted curve in the direction sought with a large enough effect; inconclusive = small, poorly fitted or top-dose-only effect, or another doubt; inactive = no such curve, though single readings can be large; an effect the other way counts as inactive or inconclusive.

COc1ccc(NC(=O)c2c(N)c(C(=O)c3ccc(OC)cc3)n3ccccc23)cc1	none (no result: Pol eta inh-1)
Cn1c(C(=O)NCc2ccccc2Cl)cc2sc(Cl)cc21	none (no result: Pol eta inh-1)
C/C(=N\Nc1ccc(Cl)c(C(=O)O)c1)c1ccc[nH]1	TDP1 block inconclusive, Pol eta inh-1 14µM, POLI inh 45µM, Pol kappa inh-1 45µM, Pol beta inh 32µM | POLI cherry-pick 53 | Pol eta inh-2 27
O=C(O)C1C2C=CC(CC2)C1C(=O)O (stereo not drawn)	TDP1 block 10µM, Pol eta inh-1 11µM, POLI inh inconclusive, Pol kappa inh-1 inconclusive, Pol beta inh 18µM | PGK validate 12µM | Pol kappa inh-2 30 | Pol eta inh-2 inconclusive
CSc1ccc(/C=N/Nc2nc(C)cc(=O)[nH]2)cc1	Pol eta inh-1 inconclusive
COc1cc(/C=C2\CC/C(=C\c3cc(OC)c(O)c(OC)c3)C2=O)cc(OC)c1O	Pol eta inh-1 1.8µM, POLI inh 2.8µM, Pol kappa inh-1 10µM, Pol beta inh 4.5µM | POLI cherry-pick 27 | Pol eta inh-2 9.5
CCCCC/C=C\C=C\[C@@H](O)CCCCCCCC(=O)O	none (no result: Pol eta inh-1, POLI inh, Pol kappa inh-1, Pol beta inh)
O=C1NN(c2ccccc2)C(=O)/C1=C\c1coc2ccc(O)cc2c1=O	Pol eta inh-1 inconclusive, POLI inh inconclusive, Pol kappa inh-1 inconclusive, Pol beta inh inconclusive (no result: TDP1 block) | Pol eta inh-2 inconclusive
CCCOC(=O)c1cccc(Nc2nc(C(=O)OCC)nc3ccccc23)c1	none (no result: TDP1 block, Pol eta inh-1)
Cn1nc(-c2cccnc2)nc2c(=O)n(C)c(=O)nc1-2	none (no result: Pol eta inh-1, Pol beta inh) | POLI cherry-pick 1.68 | Pol eta inh-2 2.39
O=[N+]([O-])c1ccc(C=NNC(=S)NN=Cc2ccc([N+](=O)[O-])cc2)cc1	Pol eta inh-1 inconclusive, POLI inh 14.1µM, Pol kappa inh-1 25.1µM (no result: TDP1 block, Pol beta inh) | POLI cherry-pick 18.9 | Pol kappa inh-2 16.8 | Pol eta inh-2 42.6
CS(=O)(=O)C1=NSC2=NC(=O)/C(=C\c3cccn3-c3ccc(Cl)cc3)C(=N)N21	TDP1 block 79.4µM, Pol eta inh-1 22.4µM, POLI inh inconclusive, Pol beta inh 22.4µM | Pol eta inh-2 inconclusive
Cn1nc(-c2ccc(F)cc2)nc2c(=O)n(C)c(=O)nc1-2	none (no result: Pol eta inh-1, Pol beta inh) | POLI cherry-pick 1.34 | Pol eta inh-2 0.849
CCNc1nc(C#N)nc(N2CCCCC2)n1	none (no result: Pol eta inh-1, Pol beta inh)
CC(C)(C)c1ccc(-c2nc(SCC(=O)Nc3ccc(Cl)cc3)[nH]c(=O)c2C#N)cc1	Pol eta inh-1 28.2µM, POLI inh 44.7µM, Pol kappa inh-1 inconclusive, Pol beta inh 79.4µM (no result: TDP1 block) | POLI cherry-pick inconclusive | Pol kappa inh-2 inconclusive | Pol eta inh-2 inconclusive
O=C1NC(=Nc2ccc3ccccc3c2)S/C1=C/c1ccco1	Pol eta inh-1 35µM, POLI inh inconclusive, Pol kappa inh-1 inconclusive, Pol beta inh 8.9µM | POLI cherry-pick 38 | Pol kappa inh-2 27 | Pol eta inh-2 inconclusive
O=C(NN1C(=O)CSC1=S)C(=O)NN1C(=O)CSC1=S	Pol eta inh-1 28µM, POLI inh inconclusive, Pol kappa inh-1 inconclusive, Pol beta inh 1.8µM (no result: TDP1 block) | POLI cherry-pick 34 | Pol eta inh-2 21
COC(=O)c1ccc(-c2ccc(C(c3c(C)[nH][nH]c3=O)c3c(C)[nH][nH]c3=O)o2)cc1	Pol eta inh-1 25µM, POLI inh 3.5µM, Pol kappa inh-1 inconclusive, Pol beta inh 20µM | POLI cherry-pick inconclusive | Pol eta inh-2 76
Cc1ccccc1/C=C/c1nc2ccccc2c(=O)[nH]1	Pol eta inh-1 inconclusive, POLI inh inconclusive, Pol kappa inh-1 inconclusive, Pol beta inh 22.4µM | POLI cherry-pick 47.4 | Pol eta inh-2 84.9
COc1cccc2c(C)nc(Nc3nc(CSc4nnc(C)s4)cc(=O)[nH]3)nc12	POLI inh inconclusive | POLI cherry-pick inconclusive
CCn1nnc2cc(C(=O)Nc3cccc(C)c3C)ccc21	none
O=C1/C(=C\c2ccncc2)CCc2ccccc21	Pol eta inh-1 inconclusive, POLI inh inconclusive (no result: Pol beta inh)
Cc1ccc(OCc2nc(-c3ccc(C(=O)N4CCN(c5cccc(C(F)(F)F)c5)CC4)cc3)oc2C)cc1	none
Cc1ccc(C2C(=O)N(C3CCCCCC3)CC(=O)N2CCC2=CCCCC2)cc1 (stereo not drawn)	none
O=C1c2ccc3c4c(ccc(c24)C(=O)N1NC(=O)C(F)(F)F)CC3	Pol eta inh-1 79µM, POLI inh 22µM, Pol kappa inh-1 18µM (no result: TDP1 block) | POLI cherry-pick 42 | Pol eta inh-2 17
CC(=O)Nc1nc2cc(C(N)=O)ccc2s1	none (no result: Pol beta inh)
O=C(CSc1ccsc1[N+](=O)[O-])Nc1cccc(F)c1	Pol eta inh-1 22µM, POLI inh inconclusive, Pol kappa inh-1 22µM, Pol beta inh 7.1µM (no result: TDP1 block) | POLI cherry-pick 67 | Pol eta inh-2 48
COc1ccc(/C=C(\C#N)c2nc3ccc(C)cc3[nH]2)cc1Oc1ccc(C(F)(F)F)cc1[N+](=O)[O-]	Pol beta inh inconclusive
S=C(NCCCc1cnc[nH]1)NCCCN(Cc1ccc(Cl)cc1)c1cc(-c2ccccc2)ccn1	POLI inh inconclusive (no result: TDP1 block, Pol eta inh-1, Pol beta inh)
N=C1S/C(=C\c2ccc(-c3ccccc3C(=O)O)o2)C(=O)N1c1ccc2c(c1)OCO2	Pol eta inh-1 20µM, POLI inh 13µM, Pol kappa inh-1 79µM, Pol beta inh 25µM | POLI cherry-pick 67 | Pol kappa inh-2 19 | Pol eta inh-2 43
CCOc1ccccc1CNC(=O)c1cccc(NC(=O)c2nsc3ccccc23)c1	none
CCc1ccccc1NC(=O)CSc1ccsc1[N+](=O)[O-]	Pol eta inh-1 32µM, POLI inh 18µM, Pol kappa inh-1 inconclusive, Pol beta inh 25µM | POLI cherry-pick inconclusive | Pol eta inh-2 60
COc1ccc(C2/C=C\CN(CC(C)C)C(Cc3ccccc3)C(=O)N2Cc2ccc(F)cc2)cc1 (stereo not drawn)	none (no result: Pol eta inh-1, Pol beta inh)
Cc1sc2ccccc2[n+]1CCc1ccccc1	POLI inh inconclusive (no result: TDP1 block, Pol eta inh-1, Pol beta inh)
CC1=C(C(=O)Nc2ccccc2)C(c2ccc[nH]2)n2ncnc2N1 (stereo not drawn)	POLI inh inconclusive, Pol kappa inh-1 inconclusive, Pol beta inh 8.9µM (no result: TDP1 block, Pol eta inh-1) | POLI cherry-pick 8.4 | Pol kappa inh-2 3.4 | Pol eta inh-2 8.5
COc1ccc(S(=O)(=O)Nc2cc(SCC(=O)O)c(O)c3ccccc23)cc1	Pol eta inh-1 7.9µM, POLI inh 4µM, Pol beta inh inconclusive (no result: TDP1 block) | POLI cherry-pick inconclusive | Pol eta inh-2 inconclusive

From PubChem BioAssay
